The nature of assay [1]: ATG_GLI_CIS: Attagene CIS-FACTORIAL HepG2 Assay for human Zinc Finger Protein GLI1 (AID 2282945). The settings on record: HepG2, Attagene cis-factorial reporter mRNA, GLI element; actives raise or lower the signal. The method in brief: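 Bidirectional curve fits relative to DMSO, using reporter mRNA levels from RT-PCR plus capillary electrophoresis. Cells were HepG2 transiently carrying cis-regulated reporter constructs, harvested 24 h after dosing.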

The target in assay [2] is Bile acid receptor (Homo sapiens) (UniProt Q96RI1). Description: ATG_IR1_CIS: Attagene CIS-FACTORIAL HepG2 Assay for human Nuclear Receptor Subfamily 1 Group H Member 4 (NR1H4), IR1 submotif (AID 2282946). The settings on record: IR1 reporter transcription, actives raise or lower the signal. The method in brief:
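HepG2 cells transiently transfected with multiplexed cis-element reporter units read endogenous transcription factor activity. After 24 h compound exposure, reporter mRNA was quantified by RT-PCR, fluorescent labelling, HpaI digestion and capillary electrophoresis; bidirectional fitting versus DMSO baseline.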

Assay [3] is described as follows: ATG_GRE_CIS: Attagene CIS-FACTORIAL HepG2 Assay for human Glucocorticoid Response Elements (GRE) (AID 2282947). Particulars: HepG2 GRE cis-reporter, Attagene multiplex mRNA; actives raise or lower the signal. The method in brief:
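Reporter transcripts read by RT-PCR with capillary electrophoresis fluorescence after a 24 h chemical exposure of HepG2 cells transiently transfected with multiple cis-element reporter units. Gain or loss fitted against DMSO.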

The nature of assay [4]: ATG_ISRE_CIS: Attagene CIS-FACTORIAL HepG2 Assay for human Interferon Regulatory Factor 1 (IRF1) binding to an Interferon-Stimulated Response Element (ISRE) (AID 2282948). Particulars: HepG2 ISRE cis-reporter (Attagene), mRNA transcription readout; actives raise or lower the signal. The gist of the method:
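Endogenous transcription factor activity read as reporter transcript abundance via RT-PCR and capillary electrophoresis. HepG2 cells transiently transfected, 24 h chemical exposure. Gain or loss fitted against DMSO baseline.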

Assay [5] is described as follows: ATG_M_32_CIS: Attagene CIS-FACTORIAL HepG2 Assay for M32 Transcription Factor (Internal Marker) (AID 2282949).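 Also: background control marker of the multiplexed CIS panel rather than a real target.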 The settings on record: HepG2 Attagene cis-factorial M32 reporter, mRNA; actives raise or lower the signal. The gist of the method:
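HepG2 human liver cells transiently transfected with cis-promoter-driven multiple reporter transcription units, dosed 24 h. Reporter mRNA quantified by RT-PCR, FAM-labelled primer extension, HpaI digest and capillary electrophoresis; bidirectional fit versus DMSO baseline.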

Assay [6] in a line: ATG_M_06_CIS: Attagene CIS-FACTORIAL HepG2 Assay for M06 Transcription Factor (Internal Marker) (AID 2282950). The settings on record: HepG2 Attagene CIS-FACTORIAL M06 internal marker reporter; actives raise or lower the signal. The gist of the method: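 Measured 24 h post-dosing in transiently transfected HepG2 cells, this internal-marker endpoint reports reporter mRNA via RT-PCR with fluorescent primer extension and capillary electrophoresis. DMSO served as negative control and baseline for bidirectional fitting.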

In assay [7] the target is Hypoxia-inducible factor 1-alpha (Homo sapiens) (UniProt Q16665). Description: ATG_HIF1a_CIS: Attagene CIS-FACTORIAL HepG2 Assay for human Hypoxia Inducible Factor 1 (HIF1A) (AID 2282951). Particulars: HepG2 Attagene cis-factorial HIF1a reporter transcription; actives raise or lower the signal. The method in brief: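 Dosed 24 h, transfected HepG2 cells yielded total RNA whose reporter transcripts were RT-PCR-amplified and sized by capillary electrophoresis using fluorescent labelling; DMSO defined baseline, with gain and loss of signal both fitted.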
Sequence of Hypoxia-inducible factor 1-alpha (Homo sapiens) (Q16665 whole entry, looked up): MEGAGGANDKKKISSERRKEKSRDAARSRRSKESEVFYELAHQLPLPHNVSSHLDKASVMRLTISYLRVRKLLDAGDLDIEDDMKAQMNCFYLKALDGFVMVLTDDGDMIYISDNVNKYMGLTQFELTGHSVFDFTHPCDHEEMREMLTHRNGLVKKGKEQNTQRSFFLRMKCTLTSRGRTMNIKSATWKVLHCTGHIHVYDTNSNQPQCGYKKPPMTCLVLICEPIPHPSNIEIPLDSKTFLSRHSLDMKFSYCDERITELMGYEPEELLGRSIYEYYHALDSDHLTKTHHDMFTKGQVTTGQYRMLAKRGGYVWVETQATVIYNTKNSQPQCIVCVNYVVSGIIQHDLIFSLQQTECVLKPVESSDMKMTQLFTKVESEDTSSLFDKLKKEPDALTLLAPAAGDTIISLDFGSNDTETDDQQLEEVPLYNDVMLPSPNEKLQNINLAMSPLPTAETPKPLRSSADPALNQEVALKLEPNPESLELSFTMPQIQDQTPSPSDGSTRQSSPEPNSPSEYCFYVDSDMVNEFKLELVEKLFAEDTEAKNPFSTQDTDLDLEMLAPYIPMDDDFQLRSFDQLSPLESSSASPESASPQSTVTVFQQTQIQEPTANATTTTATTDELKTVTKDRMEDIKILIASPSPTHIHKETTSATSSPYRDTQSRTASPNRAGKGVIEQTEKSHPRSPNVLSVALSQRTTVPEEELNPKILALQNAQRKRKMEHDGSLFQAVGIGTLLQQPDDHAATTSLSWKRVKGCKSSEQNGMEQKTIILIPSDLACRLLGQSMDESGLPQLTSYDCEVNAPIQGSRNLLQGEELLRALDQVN

Assay [8] deals with Hepatocyte nuclear factor 6 (Homo sapiens) (UniProt Q9UBC0). In words: ATG_HNF6_CIS: Attagene CIS-FACTORIAL HepG2 Assay for human Hepatocyte Nuclear Factor 6 (HNF6) (AID 2282952). Particulars: HepG2 Attagene cis-factorial HNF6 reporter transcription; actives raise or lower the signal. The gist of the method: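 Endogenous transcription factor activity in human HepG2 liver cells was captured through cis-regulated reporter constructs. After 24 h treatment, reporter mRNA was measured by RT-PCR with capillary electrophoresis, and activity was fitted in both directions relative to DMSO.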
Sequence of Hepatocyte nuclear factor 6 (Homo sapiens) (Q9UBC0 whole entry, looked up): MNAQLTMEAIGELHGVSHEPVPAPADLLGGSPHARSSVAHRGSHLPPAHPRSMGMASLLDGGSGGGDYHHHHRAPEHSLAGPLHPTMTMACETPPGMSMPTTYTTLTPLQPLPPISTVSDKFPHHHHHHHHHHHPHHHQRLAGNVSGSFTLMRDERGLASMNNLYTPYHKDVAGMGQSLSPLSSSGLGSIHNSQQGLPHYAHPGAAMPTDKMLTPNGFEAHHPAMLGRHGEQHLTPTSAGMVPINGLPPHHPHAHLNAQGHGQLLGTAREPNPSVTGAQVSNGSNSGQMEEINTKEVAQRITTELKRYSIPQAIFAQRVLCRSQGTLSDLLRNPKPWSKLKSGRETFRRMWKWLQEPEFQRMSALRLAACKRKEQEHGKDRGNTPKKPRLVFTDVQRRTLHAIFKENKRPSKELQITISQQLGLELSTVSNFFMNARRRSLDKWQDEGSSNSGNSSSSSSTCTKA

In assay [9] the target is Heat shock factor protein 1 (Homo sapiens) (UniProt Q00613). In words: ATG_HSE_CIS: Attagene CIS-FACTORIAL HepG2 Assay for human Heat Shock Transcription Factor 1 (HSE) (AID 2282953). Particulars: HepG2 HSE cis-reporter, Attagene RNA transcription; actives raise or lower the signal. The method in brief:
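Reporter mRNA induction in HepG2 is measured 24 h after dosing, using transiently transfected multiplexed cis-regulated reporter units. Signal comes from capillary electrophoresis of labelled RT-PCR products, with DMSO as negative control.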

Assay [10] in a line: ATG_MRE_CIS: Attagene CIS-FACTORIAL HepG2 Assay for human Metal Responsive Element (MRE) (AID 2282954). The settings on record: HepG2 MRE cis-reporter transcription, Attagene multiplex; actives raise or lower the signal. The gist of the method:
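Endogenous MRE-dependent transcription read as reporter mRNA in transiently transfected human HepG2 cells at 24 h. RNA reverse-transcribed, PCR-amplified, labelled and resolved by capillary electrophoresis; gain or loss relative to DMSO.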

Assay [11] can be described thus: ATG_PBREM_CIS: Attagene CIS-FACTORIAL HepG2 Assay for human Phenobarbital-responsive Enhancer Module (PBREM) (AID 2282955). Particulars: HepG2 PBREM cis-reporter, Attagene multiplexed transcription; actives raise or lower the signal. The gist of the method:
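Transfected liver-derived HepG2 cells exposed 24 h; PBREM reporter transcript quantified via RT-PCR and capillary electrophoresis, with activity in either direction referenced to DMSO.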

The target of assay [12] is Paired box protein Pax-6 (Homo sapiens) (UniProt P26367). In words: ATG_Pax6_CIS: Attagene CIS-FACTORIAL HepG2 Assay for human Paired Box 6 (PAX6) (AID 2282956). The settings on record: HepG2 CIS-FACTORIAL PAX6 reporter transcription, RNA readout; actives raise or lower the signal. The method in brief:
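Read-out is reporter transcript level, measured by RT-PCR with fluorescent primer extension and capillary electrophoresis after 24 h dosing of transfected HepG2 cells. Activity in either direction fitted relative to DMSO control.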

Assay [13] is described as follows: ATG_PXRE_CIS: Attagene CIS-FACTORIAL HepG2 Assay for human Pregnane X Receptor Element (PXRE) (AID 2282957). Particulars: HepG2 Attagene CIS-FACTORIAL PXRE reporter, mRNA; actives raise or lower the signal. The gist of the method: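 Endogenous transcription factor activity in HepG2 was gauged through induction of reporter mRNA driven by a cis-regulating promoter element, sampled 24 h post-treatment. Activity was fitted in both directions against DMSO negative control.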

Assay [14] is described as follows: ATG_PPRE_CIS: Attagene CIS-FACTORIAL HepG2 Assay for human Peroxisome Proliferator-activated Response Element (PPRE) (AID 2282958). Particulars: HepG2 PPRE cis-element reporter, Attagene transcription factor profiling; actives raise or lower the signal. The method in brief:
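Measured endpoint: PPRE-controlled reporter mRNA, detected by RT-PCR and capillary electrophoresis fluorescence, from transiently transfected HepG2 cells 24 h after dosing. Curves fitted in both directions using DMSO baseline.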

Assay [15] is described as follows: ATG_RORE_CIS: Attagene CIS-FACTORIAL HepG2 Assay for human RAR-related Orphan Receptor Element (RORE) (AID 2282959). The settings on record: HepG2 Attagene cis-factorial RORE reporter, mRNA; actives raise or lower the signal. The gist of the method: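 Transiently transfected HepG2 reporter cells were treated 24 h. Reporter transcripts were detected by RT-PCR and capillary electrophoresis, with bidirectional fitting against DMSO.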

The nature of assay [16]: ATG_Sox_CIS: Attagene CIS-FACTORIAL HepG2 Assay for human SRY-box transcription factor (SOX) (AID 2282960). The settings on record: HepG2 Attagene cis-factorial SOX reporter, mRNA; actives raise or lower the signal. The gist of the method: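 Gain- or loss-of-signal endpoint, fitted bidirectionally with DMSO as negative control. Based on reporter mRNA from transfected HepG2 cells harvested 24 h post-treatment and quantified via RT-PCR and capillary electrophoresis.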

The target of assay [17] is Transcription factor Sp1 (Homo sapiens) (UniProt P08047). In words: ATG_Sp1_CIS: Attagene CIS-FACTORIAL HepG2 Assay for human Specificity Protein 1 (Sp1) (AID 2282961). The settings on record: HepG2 Sp1 cis-reporter transcription, actives raise or lower the signal. The method in brief: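 Endpoint reflects endogenous Sp1 transcriptional activity, not an exogenous fusion protein: HepG2 cells with transfected cis-regulated reporters, 24 h dosing, RT-PCR/capillary electrophoresis mRNA read-out, DMSO-normalised bidirectional fit.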
Sequence of Transcription factor Sp1 (Homo sapiens) (P08047 whole entry, looked up, the tested form may be a part): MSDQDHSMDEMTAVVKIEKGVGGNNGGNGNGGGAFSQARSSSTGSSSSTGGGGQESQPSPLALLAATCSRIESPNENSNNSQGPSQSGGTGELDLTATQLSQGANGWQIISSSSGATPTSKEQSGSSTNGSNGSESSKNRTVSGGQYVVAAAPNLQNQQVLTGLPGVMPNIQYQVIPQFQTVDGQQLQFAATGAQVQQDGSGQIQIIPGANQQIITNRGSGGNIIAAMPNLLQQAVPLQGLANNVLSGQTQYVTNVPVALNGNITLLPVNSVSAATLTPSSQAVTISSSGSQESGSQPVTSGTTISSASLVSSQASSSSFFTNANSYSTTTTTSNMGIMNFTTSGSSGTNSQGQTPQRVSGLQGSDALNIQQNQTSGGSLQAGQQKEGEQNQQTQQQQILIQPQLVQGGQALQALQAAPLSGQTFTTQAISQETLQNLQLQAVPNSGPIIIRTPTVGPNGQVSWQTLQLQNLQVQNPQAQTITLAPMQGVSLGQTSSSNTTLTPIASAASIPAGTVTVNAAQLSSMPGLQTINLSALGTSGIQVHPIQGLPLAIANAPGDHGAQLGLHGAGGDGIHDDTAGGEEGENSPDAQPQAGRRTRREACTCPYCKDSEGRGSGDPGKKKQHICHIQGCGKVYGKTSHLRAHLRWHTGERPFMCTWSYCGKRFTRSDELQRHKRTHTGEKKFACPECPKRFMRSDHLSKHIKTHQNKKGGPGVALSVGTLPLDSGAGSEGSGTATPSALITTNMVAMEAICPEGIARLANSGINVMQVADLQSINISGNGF

Assay [18] can be described thus: ATG_SREBP_CIS: Attagene CIS-FACTORIAL HepG2 Assay for human Sterol Regulatory Element Binding (SREBP) (AID 2282962). Particulars: HepG2 Attagene cis-factorial SREBP reporter, mRNA; actives raise or lower the signal. The method in brief:
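Endogenous SREBP activity read as cis-element-driven reporter transcript in transiently transfected HepG2, 24 h post-dosing; quantified via RT-PCR plus capillary electrophoresis of fluorescent fragments. Gain or loss of signal fitted relative to DMSO baseline.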

Assay [19] deals with Signal transducer and activator of transcription 3 (Homo sapiens) (UniProt P40763). Description: ATG_STAT3_CIS: Attagene CIS-FACTORIAL HepG2 Assay for human Signal Transducer and Activator of Transcription 3 (STAT3) (AID 2282963). The settings on record: HepG2, Attagene cis-factorial STAT3 reporter transcription; actives raise or lower the signal. The method in brief: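 Readout is reporter transcript quantified by RT-PCR and capillary electrophoresis, with 6-FAM primer extension and HpaI digestion. Total RNA is taken 24 h after dosing transiently transfected HepG2 carrying cis-regulated reporter units. Bidirectional fit against DMSO.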
Sequence of Signal transducer and activator of transcription 3 (Homo sapiens) (P40763 whole entry, looked up): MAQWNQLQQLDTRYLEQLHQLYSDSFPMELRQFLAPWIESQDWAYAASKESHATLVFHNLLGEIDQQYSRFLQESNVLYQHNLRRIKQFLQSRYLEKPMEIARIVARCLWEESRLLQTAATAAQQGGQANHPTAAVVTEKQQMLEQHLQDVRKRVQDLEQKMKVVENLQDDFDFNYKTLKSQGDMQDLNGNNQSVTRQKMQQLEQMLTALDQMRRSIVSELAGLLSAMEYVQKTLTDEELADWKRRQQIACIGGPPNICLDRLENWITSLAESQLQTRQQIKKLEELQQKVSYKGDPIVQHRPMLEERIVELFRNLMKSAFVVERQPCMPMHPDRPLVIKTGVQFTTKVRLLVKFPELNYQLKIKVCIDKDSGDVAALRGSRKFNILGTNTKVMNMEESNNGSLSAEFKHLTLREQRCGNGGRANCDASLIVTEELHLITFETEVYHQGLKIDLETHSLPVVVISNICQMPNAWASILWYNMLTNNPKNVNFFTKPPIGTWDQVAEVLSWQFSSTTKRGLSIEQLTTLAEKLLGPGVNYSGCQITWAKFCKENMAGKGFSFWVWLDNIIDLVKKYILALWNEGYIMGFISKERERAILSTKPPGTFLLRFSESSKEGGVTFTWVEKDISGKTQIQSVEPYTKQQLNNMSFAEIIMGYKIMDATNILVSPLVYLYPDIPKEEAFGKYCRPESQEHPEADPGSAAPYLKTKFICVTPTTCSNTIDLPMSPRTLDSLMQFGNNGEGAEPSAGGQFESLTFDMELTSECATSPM

Assay [20] is described as follows: ATG_TA_CIS: Attagene CIS-FACTORIAL HepG2 Assay for human TA Basal Promoter (AID 2282964). The settings on record: HepG2 Attagene CIS-factorial TA basal promoter reporter; actives raise or lower the signal. The method in brief: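 Cis-factorial format in HepG2: reporters report endogenous factors, not chimeric Gal4 fusions. After 24 h treatment, reporter transcripts were measured by RT-PCR-capillary electrophoresis fluorescence, analysed bidirectionally versus DMSO.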

For 3 molecules, outcome and AC50 results are on record in PubChem BioAssay (EPA / NIEHS).

The AC50 is the concentration giving half of the maximal activity seen.

Values joined by “and” are separate entries in the source; they are usually repeats but may differ in a detail not shown here. Identical values can stand only once. A structure can be active in one record and inactive in another. Active and inactive are the calls of the source. The calls were made as follows: active = hit-call score of the fitted dose curve at least 0.9, where 1 is the maximum; inactive = score below 0.9.

Sequence of Heat shock factor protein 1 (Homo sapiens) (Q00613 whole entry, looked up): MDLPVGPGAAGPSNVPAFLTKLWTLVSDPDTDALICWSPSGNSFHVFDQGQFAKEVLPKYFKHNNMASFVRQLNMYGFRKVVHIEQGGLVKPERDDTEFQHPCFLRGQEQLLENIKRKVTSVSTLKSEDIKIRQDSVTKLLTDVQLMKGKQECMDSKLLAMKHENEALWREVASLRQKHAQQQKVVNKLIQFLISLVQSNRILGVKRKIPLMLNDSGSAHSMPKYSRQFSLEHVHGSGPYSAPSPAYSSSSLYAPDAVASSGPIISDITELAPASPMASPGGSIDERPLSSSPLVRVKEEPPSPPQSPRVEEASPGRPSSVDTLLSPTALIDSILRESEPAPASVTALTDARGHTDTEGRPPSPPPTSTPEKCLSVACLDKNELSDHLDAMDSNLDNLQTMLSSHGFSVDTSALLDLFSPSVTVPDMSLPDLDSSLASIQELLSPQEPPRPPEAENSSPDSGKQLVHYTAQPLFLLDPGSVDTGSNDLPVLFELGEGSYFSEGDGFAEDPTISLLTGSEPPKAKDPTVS
Sequence of Bile acid receptor (Homo sapiens) (Q96RI1 whole entry, looked up): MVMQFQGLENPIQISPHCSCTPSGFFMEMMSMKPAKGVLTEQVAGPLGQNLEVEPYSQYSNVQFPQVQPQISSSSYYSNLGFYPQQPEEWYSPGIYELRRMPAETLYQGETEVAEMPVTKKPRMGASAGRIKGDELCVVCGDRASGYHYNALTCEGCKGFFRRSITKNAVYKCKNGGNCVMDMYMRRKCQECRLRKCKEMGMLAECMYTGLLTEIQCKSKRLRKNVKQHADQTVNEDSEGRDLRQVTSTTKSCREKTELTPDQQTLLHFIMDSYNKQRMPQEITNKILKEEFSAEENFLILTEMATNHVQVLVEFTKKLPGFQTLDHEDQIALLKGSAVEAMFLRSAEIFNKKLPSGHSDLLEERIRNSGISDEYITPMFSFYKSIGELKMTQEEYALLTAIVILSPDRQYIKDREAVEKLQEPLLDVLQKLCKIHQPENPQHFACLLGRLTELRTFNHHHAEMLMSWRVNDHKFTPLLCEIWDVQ
Sequence of Paired box protein Pax-6 (Homo sapiens) (P26367 whole entry, looked up): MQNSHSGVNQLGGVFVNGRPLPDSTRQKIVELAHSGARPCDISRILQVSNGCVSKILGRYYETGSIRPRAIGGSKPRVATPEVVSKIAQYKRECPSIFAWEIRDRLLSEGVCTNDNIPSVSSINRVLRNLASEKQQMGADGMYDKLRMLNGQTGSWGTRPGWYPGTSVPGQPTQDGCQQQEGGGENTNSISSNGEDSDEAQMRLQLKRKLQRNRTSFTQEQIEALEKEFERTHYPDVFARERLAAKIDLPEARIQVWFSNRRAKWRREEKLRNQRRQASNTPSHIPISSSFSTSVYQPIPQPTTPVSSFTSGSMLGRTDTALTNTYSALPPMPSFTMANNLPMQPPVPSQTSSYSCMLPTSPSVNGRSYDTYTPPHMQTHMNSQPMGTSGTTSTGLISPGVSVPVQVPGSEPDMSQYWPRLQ

On to `C[C@]12CC[C@@H]3c4ccc(O)cc4C[C@@H](CCCCCCCCCS(=O)CCCC(F)(F)C(F)(F)F)[C@H]3[C@@H]1CC[C@@H]2O` (some centres not stated), for which the result in assay [1], in [2], in assay [3], in [4], in assay [5] and in [6] was inactive. Also, the molecule was classed as inactive in [7], in [8], in assay [9], in assay [10], in [11] and in assay [12]. Moreover, the call in assay [14], in assay [15], in assay [16], in assay [17], in assay [18] and in assay [19] was inactive. In addition, in assay [20], the outcome was inactive. Besides, the figures for the AC50 in assay [10], in assay [11] and in [13] were 1390 nM (active), 376 nM (active) and 363 nM (active) [middle of 4 runs], respectively.

Consider `O=C(c1ccccc1)C1CCCCC1`, for which the result in assay [2], in assay [3], in assay [4], in [5], in assay [6] and in assay [7] was inactive. Also, the result in assay [8], in assay [9], in assay [10], in assay [11], in [12] and in [14] was inactive. Also, the molecule was classed as inactive in [15], in [16], in [17], in assay [18], in assay [19] and in assay [20]. Moreover, the AC50 in assay [11] is 53200 nM (active); in assay [13] it was 26.9 µM (active) [middle of 4 runs]; in assay [14] it was 31.5 µM (active) and 67.1 µM (active).

Turning to `CCSC(=O)N(CC(C)C)CC(C)C`, the result in assay [1], in [3], in assay [4], in [5], in assay [6] and in [7] was inactive. Also, the molecule was classed as inactive in assay [8], in assay [9], in assay [10], in assay [11], in assay [12] and in [13]. The molecule was called inactive in assay [14], in [15], in assay [16], in assay [17], in assay [18] and in assay [19]. The call in [20] was inactive.
